Bioassay records: PubChem, several laboratories
Jurkat viability – cytotoxicity toward Jurkat cells | Jurkat E6.1 viability, ATP luminescence, 48 h | inhibition, % at 4 µM | 1.2% of 56,000 active | AID 463;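 active = inhibition above the mean inhibition of all tested compounds plus 3 SD, cut at about 28% in these data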
SK-BR-3 tox 24h – SK-BR-3 proliferation inhibitors; SK-BR-3 viability, CellTiter-Glo ATP luminescence, 24 h; active compounds read low; viability, % at 10 µM; 0.47% of 41,000 active; AID 847;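 active = viability at or below the median of all test compounds minus 3 SD, in both replicates if run twice, cut at about 45% in these data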;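 note: 100% = median untreated cell wells and 0% = median positive control drug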
Her2 expr inh – inhibitors of human Her2 kinase expression; SKBR-3 HER2 protein level, AlphaScreen, 18-24 h; active compounds read low; 0.69% of 65,000 active; AID 645; HER2 level % of control, % at 10 µM; P04626;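 active = HER2 level under 5% of the carrier-only control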;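 note: 100% = DMSO carrier and 0% = 500 nM PU-H71 HSP90 inhibitor; lower value means stronger loss of Her2 protein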
Target sequence (P04626 whole entry, looked up): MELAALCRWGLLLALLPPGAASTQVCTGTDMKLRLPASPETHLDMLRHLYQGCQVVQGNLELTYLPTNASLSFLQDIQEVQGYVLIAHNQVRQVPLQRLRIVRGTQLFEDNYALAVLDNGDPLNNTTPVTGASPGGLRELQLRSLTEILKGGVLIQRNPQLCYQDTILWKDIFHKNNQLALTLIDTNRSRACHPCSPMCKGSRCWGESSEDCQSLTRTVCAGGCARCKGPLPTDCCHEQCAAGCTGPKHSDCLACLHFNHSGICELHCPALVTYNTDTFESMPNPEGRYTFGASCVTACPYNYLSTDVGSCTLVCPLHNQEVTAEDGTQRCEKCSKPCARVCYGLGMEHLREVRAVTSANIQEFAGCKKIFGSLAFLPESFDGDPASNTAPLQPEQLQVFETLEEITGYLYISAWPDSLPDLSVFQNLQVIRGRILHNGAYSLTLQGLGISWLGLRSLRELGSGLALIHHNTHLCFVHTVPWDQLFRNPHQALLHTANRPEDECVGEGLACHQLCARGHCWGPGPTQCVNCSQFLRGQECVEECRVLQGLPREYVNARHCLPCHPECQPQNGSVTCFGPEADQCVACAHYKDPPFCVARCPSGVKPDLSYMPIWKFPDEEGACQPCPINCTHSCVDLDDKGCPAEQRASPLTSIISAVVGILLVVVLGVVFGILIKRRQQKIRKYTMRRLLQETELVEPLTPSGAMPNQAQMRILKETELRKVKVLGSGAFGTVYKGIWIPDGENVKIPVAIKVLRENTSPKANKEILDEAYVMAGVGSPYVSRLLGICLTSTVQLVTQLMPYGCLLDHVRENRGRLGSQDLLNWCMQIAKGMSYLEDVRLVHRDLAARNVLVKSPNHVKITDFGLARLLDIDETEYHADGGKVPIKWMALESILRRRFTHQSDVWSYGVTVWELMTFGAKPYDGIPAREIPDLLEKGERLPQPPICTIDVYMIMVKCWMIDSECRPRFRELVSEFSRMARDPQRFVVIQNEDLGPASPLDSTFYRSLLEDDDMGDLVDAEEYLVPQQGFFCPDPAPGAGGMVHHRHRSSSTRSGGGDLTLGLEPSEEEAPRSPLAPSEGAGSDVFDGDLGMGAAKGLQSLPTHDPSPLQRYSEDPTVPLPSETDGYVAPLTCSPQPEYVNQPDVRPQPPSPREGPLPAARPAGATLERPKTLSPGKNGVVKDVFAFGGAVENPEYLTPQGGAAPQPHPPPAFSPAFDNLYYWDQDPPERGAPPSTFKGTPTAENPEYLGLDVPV
The depositor's hits bear a star; x = no result given. This is a sample that favours compounds with a hit; in the whole collection about 2% have one here.

SMILES	Jurkat viability	SK-BR-3 tox 24h	Her2 expr inh
O=C1CN(C(=O)COC(=O)c2ccccc2NC(=O)c2ccco2)c2ccccc2N1	-2	x	84
CCOc1ccccc1N(CC(=O)N1CCCCCC1)S(C)(=O)=O	2	86	102
CN(CC(=O)NC(=O)NCc1ccco1)Cc1nc2ccccc2c(=O)[nH]1	16	x	-33*
CCn1cc(S(=O)(=O)CC(=O)Nc2cc(C)ccc2C)c2ccccc21	-2	x	85
CCn1nnnc1SCC(=O)c1cc(OC)ccc1OC	-3	78	75
COc1ccc(-n2nnnc2-c2cccc(OC)c2)cc1	78*	127	69
CCOC(=O)c1[nH]c(C)c(C(=O)N2CCN(c3ccccc3)CC2)c1C	-6	x	118
Cc1ccc(C(=O)CCNc2ccc(Br)cc2)o1	0	102	89
CCn1c(SCC(=O)c2c[nH]c3ccccc23)nnc1-c1cccs1	58*	99	56
Oc1ccc(COCc2ccccc2)c2cccnc12	68*	49	82
COc1ccccc1NC(=O)NCCN1C(=O)C2C3C=CC(C3)C2C1=O (configuration not stated)	-10	x	97
Clc1ccc(-n2nnnc2-c2ccccc2)cc1Cl	4	x	152
CN(c1ccccc1)S(=O)(=O)c1ccc(C(=O)Nc2nnc(-c3ccc(F)cc3)o2)cc1	-6	52	65
CN1CCN(S(=O)(=O)c2ccc(NC(=O)c3ccc(Br)s3)cc2)CC1	-7	96	107
Cc1occc1-c1nnc(SCC(=O)c2c(N)n(Cc3ccccc3)c(=O)n(C)c2=O)n1C	-6	x	87
CCCNc1nc2c(c(=O)n(C)c(=O)n2C)n1CCC(C)C	33*	93	97
CCCCCCn1c(NCC)nc2c1c(=O)n(C)c(=O)n2C	78*	79	101
CCN(CC)C(=O)c1csc(Nc2ccc(C)cc2)n1	2	38*	-20*
COc1ccc(-c2cn3c(C)c(C(=O)N4CCN(c5ccc(OC)cc5)CC4)sc3n2)cc1	10	x	77
c1ccc(-c2cc3c(ccc4nonc43)nn2)cc1	-13	x	71
COc1ccc(C2C=C(c3ccc(Cl)cc3)Nc3nc(NC(C)=O)nn32)cc1 (configuration not stated)	x	66	105
CCOc1ccc(-c2cc(C(=O)O)c3ccccc3n2)c(OCC)c1	37*	x	87
C=C(C)COc1ccc(-c2[nH]ncc2Oc2ccccc2OCC)c(O)c1	-3	89	-17*
O=S(=O)(c1ccc(S(=O)(=O)N2CCCC2)cc1)N1CCCCCC1	4	70	95
O=C(Cn1cc(C(=O)c2cccs2)c2ccccc21)NCc1ccc2c(c1)OCO2	1	x	89
SMILES	Jurkat viability	SK-BR-3 tox 24h	Her2 expr inh
c1cn(CCCNc2ncnc3sc4c(c23)CCC4)cn1	4	x	77
COC(=O)c1ccc(Oc2cc(C)nc(SC)n2)cc1	65*	85	65
Cc1cc(NC(=O)CSc2nc(-c3ccco3)cc(C(F)(F)F)n2)no1	59*	107	84
Cc1c(CCC#N)c(N2CCCCC2)n2c(nc3ccccc32)c1C#N	x	76	182
c1csc(CCNc2ncnc3sc4c(c23)CCC4)c1	40*	x	81
CCN1CCN(C(=O)c2ccc3c(c2)N(Cc2ccc(F)cc2)C(=O)c2ccccc2S3=O)CC1 (configuration not stated)	-1	x	81
CC(C)Oc1ccc(N2CC(C(=O)Nc3ccc4c(c3)OCO4)CC2=O)cc1 (configuration not stated)	2	x	99
Cc1noc(C)c1S(=O)(=O)Nc1ccc(C(=O)N2CCc3ccccc3C2)cc1	-3	84	99
Cc1nc2nc(-c3ccco3)nn2c(C)c1Cl	-4	113	-8.6*
c1ccc(-c2csc3ncn4cnnc4c23)cc1	-2	114	102
COc1cccc(C2=CC(c3ccc(OC)c(OC)c3OC)n3nnnc3N2)c1 (configuration not stated)	23	100	63
OCCOCCn1c2ccccc2c2ccccc21	4	64	86
CC(C)(C)OC(=O)NCCc1nnc(S(=O)(=O)Cc2ccc(Cl)cc2Cl)o1	15	80	-16*
Cc1cc(C(=O)CSc2nnc(NCc3ccccc3)s2)c(C)n1C	34*	x	76
CCCn1cc(S(=O)(=O)CC(=O)N2CCc3ccccc32)c2ccccc21	x	90	60
O=C(NCc1ccc(Cl)cc1)c1noc2c1CCCC2	2	85	89
Nc1n[nH]c(-c2ccccc2)c1-c1ccccc1	-9	x	162
Cc1ccc(C)c(-n2nnnc2Sc2nnnn2-c2ccccc2)c1	30*	x	-11*
COc1ccc(-c2nnc(NC(=O)C(C)C)o2)cc1	-2	x	94
CCOC(=O)N1CCN(c2nc3ccccc3nc2C(C#N)S(=O)(=O)c2ccc(C)cc2)CC1 (configuration not stated)	-4	92	108
COc1c(C)cccc1C(=O)Nc1cc(-c2nn3c(C)nnc3s2)ccc1C	-7	x	115
CCOc1cc(S(=O)(=O)NCCc2cccc(C)c2)c(OCC)cc1-n1cnnn1	2	83	3.6*
O=C(Nc1nccs1)c1ccc(S(=O)(=O)NCC2CCCCC2)cc1	37*	123	67
COC(=O)COc1ccc(Oc2cc(C)nc(SC)n2)nn1	-2	96	83
c1ccc(CCc2nn3c(Cc4ccccc4)nnc3s2)cc1	-7	87	91
SMILES	Jurkat viability	SK-BR-3 tox 24h	Her2 expr inh
COc1ccccc1NC(=O)Nn1cnnc1	x	81	121
COc1ccccc1N=c1oc2cc(O)ccc2cc1C(N)=O	43*	74	48
Cc1cc2c(=O)n(CC(=O)NCC(=O)N3CCN(Cc4ccccc4)CC3)cnc2s1	6	x	80
O=C1CC(C(=O)Nc2nccs2)C(c2ccccc2)O1 (configuration not stated)	x	88	44
Oc1c(CN2CCCCC2)cc(COCc2ccccc2)c2cccnc12	34*	x	54
N/C(=N\S(=O)(=O)c1ccc(Cl)s1)c1ccccc1	x	89	104
Cc1c(Cl)c(C(F)(F)F)nn1CC(=O)N1CCSCC1	x	73	89
COc1ccc(OC)c(C(O)c2coc3ccc(O)c(CN4CCOCC4)c23)c1 (configuration not stated)	x	102	139
c1ccc(CCCNc2ncnc3nc[nH]c23)cc1	0	x	87
CCCCOc1ccc(C(=O)NC)cc1	6	102	90
CCOC(=O)N1CCN(C(=O)Cc2ccc(Cl)cc2)CC1	-10	98	93
c1cncc(-c2nc(-c3ccc4c(c3)OCO4)cs2)c1	x	x	81
Cc1ccc2cccc(S(=O)(=O)Nc3ccc4c(c3)OCO4)c2n1	6	79	115
COc1ccc(OC)c(N2C(=O)CC(Cc3ccc(C)cc3)C2=O)c1 (configuration not stated)	-7	82	84
COc1ccc(CN2CCN(c3ccccn3)CC2)c(OC)c1	2	x	89
